Laboratory results: PubChem BioAssay AID1159580 (chemical genetic matrix, 2015)
Values joined by “and” are separate entries in the source; they are usually repeats but may differ in a detail not shown here. Equal entries are not always repeated. Among all 5,500 compounds or so, about 2,000 (36%) were called active. Inconclusive results (about 18%) are left out. Rule as the data show it: active = normalized growth mostly below about 0.91 (no sharp cut-off); inconclusive = no clear call, values can overlap the other calls; inactive = mostly above about 0.92. The list shows a part of the results.

Experiment: chemical genetic growth profiling, strain panel (AID 1159580);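 also: tested at 20 µM; growth read once vehicle control cultures reached saturation at 30 °C; 1 = growth at the plate median or of vehicle wells; lower values mean less growth of the strain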
Conditions: S. cerevisiae deletion strains, growth OD

Measured: normalized growth

CCCCN1CCCCC1C(=O)Nc1c(C)cccc1C (configuration not stated)
inactive: locus YAL013W, strain DEP1, hits give low values 1.02 | locus YAL021C, strain ccr4, hits give low values 0.992 | locus YAL026C, strain drs2, hits give low values 1.01 | locus YAL030W, strain snc1, hits give low values 0.991 | locus YBL061C, strain skt5, hits give low values 0.992 | locus YBR009C, strain hhf1, hits give low values 0.976 | locus YBR021W, strain FUR4, hits give low values 1.01 | locus YBR023C, strain chs3, hits give low values 0.977 | locus YBR171W, strain sec66, hits give low values 0.991 | locus YBR229C, strain ROT2, hits give low values 1.02 | locus YBR231C, strain swc5, hits give low values 0.995 | locus YBR279W, strain paf1, hits give low values 0.994 | locus YCL011C, strain gbp2, hits give low values 0.986 | locus YCL016C, strain dcc1, hits give low values 1 | locus YCL029C, strain bik1, hits give low values 0.986 | locus YCL061C, strain MRC1, hits give low values 0.981 | locus YCL069W, strain vba3, hits give low values 0.99 | locus YCR088W, strain abp1, hits give low values 0.986 | locus YDL005C, strain med2, hits give low values 0.984 | locus YDL035C, strain GPR1, hits give low values 1.03 | locus YDL040C, strain nat1, hits give low values 1 | locus YDL074C, strain BRE1, hits give low values 1.01 | locus YDL101C, strain DUN1, hits give low values 1.01 | locus YDL134C, strain PPH21, hits give low values 1.01 | locus YDL185W, strain tfp1, hits give low values 0.995 | locus YDL192W, strain arf1, hits give low values 1 | locus YDR001C, strain nth1, hits give low values 0.978 | locus YDR069C, strain doa4, hits give low values 0.972 | locus YDR101C, strain arx1, hits give low values 1 | locus YDR137W, strain rgp1, hits give low values 0.965 | locus YDR150W, strain NUM1, hits give low values 1.02 | locus YDR159W, strain sac3, hits give low values 0.984 | locus YDR162C, strain NBP2, hits give low values 1.02 | locus YDR195W, strain ref2 0.967 | locus YDR297W, strain sur2, hits give low values 0.986 | locus YDR318W, strain mcm21, hits give low values 0.995 | locus YDR334W, strain swr1, hits give low values 0.969 | locus YDR335W, strain msn5, hits give low values 0.987 | locus YDR388W, hits give low values 0.986 | locus YDR392W, strain spt3, hits give low values 0.991 | locus YDR502C, strain sam2, hits give low values 1 | locus YEL003W, strain gim4, hits give low values 0.983 | locus YEL037C, strain rad23, hits give low values 0.993 | locus YEL061C, strain CIN8 (second series), hits give low values 0.973 | locus YEL061C, strain CIN8, hits give low values 1.01 | locus YER015W, strain faa2, hits give low values 0.992 | locus YER016W, strain bim1, hits give low values 0.987 | locus YER110C, hits give low values 0.995 | locus YER111C, strain swi4, hits give low values 1.01 | locus YER155C, strain BEM2 (second series), hits give low values 0.997 | locus YER155C, strain BEM2, hits give low values 1 | locus YER167W, strain BCK2, hits give low values 1.03 | locus YFR010W, strain ubp6, hits give low values 0.974 | locus YGL078C, strain dbp3, hits give low values 0.996 | locus YGL086W, strain mad1, hits give low values 1.01 | locus YGL167C, strain pmr1, hits give low values 0.992 | locus YGL173C, strain kem1, hits give low values 1.01 | locus YGL227W, strain vid30, hits give low values 0.973 | locus YGL240W, strain doc1, hits give low values 0.98 | locus YGL248W, strain PDE1, hits give low values 1.02 | locus YGL253W, strain hxk2, hits give low values 0.994 | locus YGR078C, strain PAC10, hits give low values 1.01 | locus YGR135W, strain pre9, hits give low values 0.997 | locus YGR229C, strain SMI1, hits give low values 1.01 | locus YGR252W, strain gcn5, hits give low values 1.06 | locus YHR013C, strain ard1, hits give low values 0.988 | locus YHR027C, strain rpn1, hits give low values 0.99 | locus YHR030C, strain SLT2, hits give low values 1.01 and 0.987 | locus YHR079C, strain IRE1 (second series), hits give low values 0.99 | locus YHR079C, strain IRE1, hits give low values 0.975 | locus YHR094C, strain hxt1, hits give low values 0.997 | locus YHR129C, strain ARP1, hits give low values 1.01 | locus YHR142W, strain chs7, hits give low values 0.999 | locus YHR200W, strain rpn10, hits give low values 0.986 | locus YIL066C, strain RNR3, hits give low values 1.01 | locus YIL073C, strain SPO22, hits give low values 0.989 | locus YIL125W, strain kgd1, hits give low values 0.997 | locus YIR030C, strain dcg1, hits give low values 0.992 | locus YJL092W, strain hpr5, hits give low values 0.969 | locus YJL095W, strain BCK1 (second series), hits give low values 0.995 | locus YJL095W, strain BCK1, hits give low values 1 and 0.971 | locus YJL115W, strain asf1, hits give low values 0.998 | locus YJL129C, strain trk1, hits give low values 0.966 | locus YJL134W, strain LCB3, hits give low values 1.01 | locus YJL154C, strain vps35, hits give low values 0.991 | locus YJL164C, strain tpk1, hits give low values 0.978 | locus YJL166W, strain qcr8, hits give low values 0.994 | locus YJL168C, strain set2, hits give low values 0.99 | locus YJL187C, strain SWE1 (second series), hits give low values 1.01 | locus YJL187C, strain SWE1, hits give low values 0.99 | locus YJR043C, strain POL32, hits give low values 1.01 | locus YJR066W, strain TOR1, hits give low values 0.957
